Assay [1] has as its target Nuclear receptor subfamily 1 group I member 2 (Homo sapiens) (UniProt O75469). The assay is described as follows: NVS_NR_hPXR: NovaScreen (NVS) Nuclear Receptor Binding Assay for human Pregnane X Receptor (PXR) (AID 2283365).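 Also: a drop in FRET signal versus DMSO baseline means the compound binds.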 Summed up:
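Human PXR protein, cell-free; compound added, incubated 2 h, TR-FRET read. Signal decrease vs DMSO = binding. Screened 25 uM duplicate, actives re-run as dilution series.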

The target of assay [2] is Estrogen receptor beta (Homo sapiens) (UniProt Q92731). The assay is described as follows: OT_ER_ERbERb_1440: Odyssey Thera (OT) 24-hour HEK293T Protein-Complementation Assay for Estrogen Receptor-beta/-beta Homodimer (AID 2283380).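 Also: fluorescence gain from ER beta LBD homodimer complementation read by laser scanning cytometry; scored as signal increase over DMSO baseline for both agonists and antagonists.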 The procedure, abridged: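 HEK293T cells stably expressing human ER-beta LBD (aa 310-547) PCA homodimer pair, dosed 24 h; formaldehyde-fixed, Draq5-stained. Readout: increase in nuclear (agonist) or nuclear plus cytoplasmic (antagonist) fluorescence intensity versus DMSO, gain-of-signal fitting.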

Assay [3] deals with Estrogen receptor (Homo sapiens) (UniProt P03372). The assay is described as follows: OT_ERa_GFPERaERE_0480: Odyssey Thera (OT) 8-hour HeLa Transcription Induction Assay for Estrogen Receptor (AID 2283381; active = hit-call score of the fitted dose curve at least 0.9, where 1 is the maximum; inactive = score below 0.9). Summed up: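 An 8 h HeLa transcription-induction format with a GFP reporter under ERE control, read by fluorescence microscopy; single endpoint fitted positively with DMSO as baseline.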
Sequence of Estrogen receptor (Homo sapiens) (P03372 whole entry, looked up): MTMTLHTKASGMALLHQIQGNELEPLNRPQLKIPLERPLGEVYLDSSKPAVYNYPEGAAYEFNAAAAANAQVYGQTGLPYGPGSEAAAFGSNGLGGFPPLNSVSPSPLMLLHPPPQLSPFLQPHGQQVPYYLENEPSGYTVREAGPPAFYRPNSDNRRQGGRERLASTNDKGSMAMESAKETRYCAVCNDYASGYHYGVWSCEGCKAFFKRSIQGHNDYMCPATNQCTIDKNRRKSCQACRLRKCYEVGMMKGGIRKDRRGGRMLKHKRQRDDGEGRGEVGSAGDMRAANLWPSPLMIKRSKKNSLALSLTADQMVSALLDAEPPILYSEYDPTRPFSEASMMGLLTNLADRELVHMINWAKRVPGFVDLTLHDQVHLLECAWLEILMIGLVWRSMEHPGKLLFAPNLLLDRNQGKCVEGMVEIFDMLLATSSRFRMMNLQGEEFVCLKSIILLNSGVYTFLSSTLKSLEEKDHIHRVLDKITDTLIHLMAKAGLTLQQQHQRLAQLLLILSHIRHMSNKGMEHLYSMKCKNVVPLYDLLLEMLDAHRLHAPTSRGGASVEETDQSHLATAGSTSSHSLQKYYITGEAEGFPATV

The target is the same in assay [4]. The assay is described as follows: OT_ERa_GFPERaERE_0120: Odyssey Thera (OT) 2-hour HeLa Transcription Induction Assay for Estrogen Receptor (AID 2283382). Summed up: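 Two-hour compound treatment of HeLa cells preceded microscopy imaging of an inducible fluorescent reporter. Image-based quantification gave one endpoint, analysed for signal increase relative to DMSO controls.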

The target of assay [5] is Bile acid receptor (Homo sapiens) (UniProt Q96RI1). The assay is described as follows: OT_FXR_FXRSRC1_0480: Odyssey Thera (OT) 8-hour HEK293T Protein-Complementation Assay for Farnesoid X receptor/SRC-1 Co-activator (AID 2283383). Summed up: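 Readings were taken 8 h after dosing HEK293T cells in a split-reporter complementation format pairing FXR with SRC-1. Increased fluorescence relative to DMSO-treated wells defined activity.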
Sequence of Bile acid receptor (Homo sapiens) (Q96RI1 whole entry, looked up): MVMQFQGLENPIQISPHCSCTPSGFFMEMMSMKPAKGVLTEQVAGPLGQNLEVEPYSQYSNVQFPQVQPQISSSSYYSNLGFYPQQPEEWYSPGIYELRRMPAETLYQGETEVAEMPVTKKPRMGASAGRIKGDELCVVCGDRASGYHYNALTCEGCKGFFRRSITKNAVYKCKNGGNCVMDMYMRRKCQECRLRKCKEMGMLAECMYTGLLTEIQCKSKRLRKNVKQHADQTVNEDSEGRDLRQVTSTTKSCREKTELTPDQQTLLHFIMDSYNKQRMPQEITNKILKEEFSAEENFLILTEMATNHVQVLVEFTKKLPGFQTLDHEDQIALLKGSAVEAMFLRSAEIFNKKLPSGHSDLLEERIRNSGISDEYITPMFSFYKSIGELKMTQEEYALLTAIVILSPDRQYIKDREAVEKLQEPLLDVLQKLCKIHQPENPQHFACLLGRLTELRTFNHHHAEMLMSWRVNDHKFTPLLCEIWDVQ

Assay [6] shares this target. The assay is described as follows: OT_FXR_FXRSRC1_1440: Odyssey Thera (OT) 24-hour HEK293T Protein-Complementation Assay for Farnesoid X receptor/SRC-1 Co-activator (AID 2283384). The procedure, abridged:
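Single endpoint, analysed for increased fluorescence against DMSO controls. HEK293T cells carrying FXR and SRC-1 linked to complementary reporter halves were exposed to chemicals for 24 h before reading.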

Assay [7] deals with human Dopamine Transporter (DAT), SLC6A3 (gene 6531) (UniProt Q01959). The assay is described as follows: NVS_TR_hDAT: NovaScreen (NVS) Transporter Assay for human Dopamine Transporter (DAT) (AID 2283374).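 Also: activity means loss of bound radioligand signal relative to DMSO.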 Summed up:
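Extracted human SLC6A3 protein incubated 1 h with radioligand and test chemical; bound fraction separated on filters and counted. Single 25 uM duplicate screen preceded concentration-response follow-up; positive and negative controls on every plate.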

Assay [8] concerns the target human Norepinephrine Transporter (NET), SLC6A2 (gene 6530) (UniProt P23975). The assay is described as follows: NVS_TR_hNET: NovaScreen (NVS) Transporter Assay for human Norepinephrine Transporter (NET) (AID 2283377).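 Also: cell-free membrane protein extracted from CHO cells expressing human NET.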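 As to AC50: displacement of radioligand from human NET seen as loss of scintillation signal.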 Summed up:
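In this cell-free binding screen, chemicals at 25 uM (duplicate) compete with a radioligand for CHO-derived human NET over 1 hour, with filter-based radiodetection.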

Assay [9] deals with Peroxisome proliferator-activated receptor gamma (Homo sapiens) (UniProt P37231). The assay is described as follows: NVS_NR_hPPARg: NovaScreen (NVS) Nuclear Receptor Binding Assay for human Peroxisome Proliferator-activated Receptor gamma (PPARg) (AID 2283370). Summed up:
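Chemicals were tested first in duplicate at 25 uM, then in concentration series if active. Binding to cell-free PPARg protein was measured by fluorescence polarization after 2 h, with loss of signal scored against DMSO.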

The target of assay [10] is Agonist Androgen Response Element (ARE), AR (gene 367) (UniProt P10275). The assay is described as follows: OT_AR_ARELUC_AG_1440: Odyssey Thera (OT) 24-hour CHO-K1 Luciferase Assay for Agonist Androgen Response Element (ARE) (AID 2283379). The procedure, abridged: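 Luminescence increase above DMSO, read after a 24 h compound treatment of CHO-K1 cells expressing an androgen response element luciferase reporter, gives the single primary endpoint; concentration-response fitting used the positive direction.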
Sequence of Agonist Androgen Response Element (ARE), AR (gene 367) (P10275 whole entry, looked up): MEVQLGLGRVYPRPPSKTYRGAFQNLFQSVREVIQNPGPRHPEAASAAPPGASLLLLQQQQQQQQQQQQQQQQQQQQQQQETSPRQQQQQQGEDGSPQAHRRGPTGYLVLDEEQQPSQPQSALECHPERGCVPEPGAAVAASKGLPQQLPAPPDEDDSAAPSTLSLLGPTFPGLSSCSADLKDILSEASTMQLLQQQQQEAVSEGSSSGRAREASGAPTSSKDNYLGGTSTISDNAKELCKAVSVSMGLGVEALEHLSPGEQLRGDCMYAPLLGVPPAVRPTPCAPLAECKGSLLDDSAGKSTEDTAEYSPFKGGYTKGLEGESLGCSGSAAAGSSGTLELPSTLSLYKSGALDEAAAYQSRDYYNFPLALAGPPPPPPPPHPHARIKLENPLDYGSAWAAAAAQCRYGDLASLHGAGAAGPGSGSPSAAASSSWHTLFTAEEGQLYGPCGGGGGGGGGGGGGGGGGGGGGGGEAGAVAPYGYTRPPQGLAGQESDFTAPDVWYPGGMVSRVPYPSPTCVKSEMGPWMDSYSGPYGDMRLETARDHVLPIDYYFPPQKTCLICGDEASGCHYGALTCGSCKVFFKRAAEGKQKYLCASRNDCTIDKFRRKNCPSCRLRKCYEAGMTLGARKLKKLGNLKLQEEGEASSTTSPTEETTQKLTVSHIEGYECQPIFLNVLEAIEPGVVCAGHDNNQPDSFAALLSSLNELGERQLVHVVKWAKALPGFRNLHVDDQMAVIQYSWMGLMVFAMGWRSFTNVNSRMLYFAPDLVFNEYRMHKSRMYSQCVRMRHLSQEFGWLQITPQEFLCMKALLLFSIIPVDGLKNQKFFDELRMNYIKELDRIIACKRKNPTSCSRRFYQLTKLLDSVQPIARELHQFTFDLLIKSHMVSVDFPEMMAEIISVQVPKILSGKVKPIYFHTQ

The target in assay [11] is guinea pig Sigma Receptor, Non-selective Binding, SIGMAR1 (gene 100135589) (UniProt Q60492). The assay is described as follows: NVS_OR_gSIGMA_NonSelective: NovaScreen (NVS) Nuclear Receptor Binding Assay for guinea pig Sigma Receptor, Non-selective Binding (AID 2283367). Summed up:
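Test chemicals were screened in duplicate at 25 uM, then in concentration series if active, against radioligand binding to guinea pig brain membranes; filtration and scintillation counting at 1 h measured remaining bound ligand.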

Assay [12] concerns the target rat Androgen Receptor (AR), Ar (gene 24208) (UniProt P15207). The assay is described as follows: NVS_NR_rAR: NovaScreen (NVS) Nuclear Receptor Binding Assay for rat Androgen Receptor (AR) (AID 2283366). Summed up:
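Actives from a duplicate single-concentration (25 uM) primary run went on to concentration series. Displacement of radioligand was counted by filtration and scintillation, 18 h post-dose, using prostate extracts from testosterone-pretreated rats, with DMSO as baseline.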

For assay [13], the target named is Retinoic acid receptor RXR-alpha (Homo sapiens) (UniProt P19793). The assay is described as follows: OT_NURR1_NURR1RXRa_0480: Odyssey Thera (OT) 8-hour HEK293T Protein Complementation Assay for Nurr1/retinoid X receptor (RXR) (AID 2283385). Summed up: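 Gain in fluorescent complementation signal over DMSO, measured 8 hours after chemical dosing of human kidney HEK293T cells, indicated enhanced Nurr1–RXRα association.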

For assay [14], the target named is human Adenosine Transporter (Adot), SLC29A1 (gene 2030) (UniProt Q99808). The assay is described as follows: NVS_TR_hAdoT: NovaScreen (NVS) Transporter Assay for human Adenosine Transporter (Adot) (AID 2283368). Summed up: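 Binding displacement on U937 extracted protein, read 1 h post-dose by filtration and scintillation counting. Primary duplicate test at 25 uM, then singleton concentration series with 50 uM top; DMSO baseline.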

The target in assay [15] is Glucocorticoid receptor (Homo sapiens) (UniProt P04150). The assay is described as follows: NVS_NR_hGR: NovaScreen (NVS) Nuclear Receptor Binding Assay for human Glucocorticoid Receptor (GR) (AID 2283363).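 As to AC50: activity is loss of specific radioligand binding signal relative to DMSO.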 Summed up: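 Single-readout cell-free binding: radioligand plus extracted receptor, 16-hour dosing, filter radiodetection; 25 uM duplicate primary, concentration series secondary.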
Sequence of Glucocorticoid receptor (Homo sapiens) (P04150 whole entry, looked up): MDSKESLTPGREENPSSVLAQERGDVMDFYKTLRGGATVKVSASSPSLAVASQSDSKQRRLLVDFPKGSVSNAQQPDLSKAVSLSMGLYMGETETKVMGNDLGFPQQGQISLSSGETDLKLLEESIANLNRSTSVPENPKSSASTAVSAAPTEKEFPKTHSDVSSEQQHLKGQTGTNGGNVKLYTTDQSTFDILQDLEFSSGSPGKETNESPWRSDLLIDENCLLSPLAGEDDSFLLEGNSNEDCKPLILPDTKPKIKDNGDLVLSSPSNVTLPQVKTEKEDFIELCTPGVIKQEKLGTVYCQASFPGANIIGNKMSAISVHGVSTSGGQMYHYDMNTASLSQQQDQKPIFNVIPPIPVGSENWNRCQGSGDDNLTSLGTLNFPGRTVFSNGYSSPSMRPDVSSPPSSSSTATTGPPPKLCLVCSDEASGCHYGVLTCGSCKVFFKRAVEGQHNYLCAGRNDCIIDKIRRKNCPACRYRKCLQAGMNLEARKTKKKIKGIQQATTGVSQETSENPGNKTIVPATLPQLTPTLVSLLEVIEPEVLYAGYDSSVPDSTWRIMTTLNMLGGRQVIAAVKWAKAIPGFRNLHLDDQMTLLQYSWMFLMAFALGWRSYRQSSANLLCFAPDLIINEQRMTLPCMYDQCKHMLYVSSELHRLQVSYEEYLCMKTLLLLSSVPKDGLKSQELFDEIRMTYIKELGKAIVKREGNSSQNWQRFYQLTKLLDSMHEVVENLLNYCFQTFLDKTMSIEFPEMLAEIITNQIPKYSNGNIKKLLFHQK

Values joined by “and” are separate entries in the source; they are usually repeats but may differ in a detail not shown here. Identical values can stand only once. Results filed as inconclusive are left out. A structure can be active in one record and inactive in another. Active and inactive are the calls of the source. The calls were made as follows, unless noted: active = hit-call score of the fitted dose curve at least 0.9, where 1 is the maximum; inconclusive = response in the unintended direction; inactive = score below 0.9.

Sequence of Nuclear receptor subfamily 1 group I member 2 (Homo sapiens) (O75469 whole entry, looked up): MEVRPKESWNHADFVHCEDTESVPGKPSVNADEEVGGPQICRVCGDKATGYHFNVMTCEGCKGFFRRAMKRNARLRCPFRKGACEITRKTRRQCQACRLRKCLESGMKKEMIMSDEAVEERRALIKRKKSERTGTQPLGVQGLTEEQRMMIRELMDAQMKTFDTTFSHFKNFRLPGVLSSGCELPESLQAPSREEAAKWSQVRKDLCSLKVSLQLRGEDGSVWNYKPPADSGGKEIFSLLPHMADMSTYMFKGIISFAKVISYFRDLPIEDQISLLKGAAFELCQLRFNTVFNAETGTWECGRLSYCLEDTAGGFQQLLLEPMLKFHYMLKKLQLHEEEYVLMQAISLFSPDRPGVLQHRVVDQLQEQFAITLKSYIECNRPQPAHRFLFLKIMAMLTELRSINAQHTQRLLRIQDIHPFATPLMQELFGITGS
Sequence of Peroxisome proliferator-activated receptor gamma (Homo sapiens) (P37231 whole entry, looked up): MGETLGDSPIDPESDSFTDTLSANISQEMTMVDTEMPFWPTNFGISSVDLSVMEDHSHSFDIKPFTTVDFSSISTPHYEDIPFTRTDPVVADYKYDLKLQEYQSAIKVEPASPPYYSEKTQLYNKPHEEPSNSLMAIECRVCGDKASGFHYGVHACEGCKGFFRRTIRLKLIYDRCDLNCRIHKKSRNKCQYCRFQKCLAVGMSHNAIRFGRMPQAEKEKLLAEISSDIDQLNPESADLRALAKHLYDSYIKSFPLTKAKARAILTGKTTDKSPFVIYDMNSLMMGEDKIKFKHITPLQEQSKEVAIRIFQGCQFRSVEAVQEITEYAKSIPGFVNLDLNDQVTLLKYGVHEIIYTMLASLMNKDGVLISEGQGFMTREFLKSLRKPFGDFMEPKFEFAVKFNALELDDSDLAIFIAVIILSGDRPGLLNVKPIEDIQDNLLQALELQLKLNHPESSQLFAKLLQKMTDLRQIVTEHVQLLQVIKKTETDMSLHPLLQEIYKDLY
Sequence of human Dopamine Transporter (DAT), SLC6A3 (gene 6531) (Q01959 whole entry, looked up): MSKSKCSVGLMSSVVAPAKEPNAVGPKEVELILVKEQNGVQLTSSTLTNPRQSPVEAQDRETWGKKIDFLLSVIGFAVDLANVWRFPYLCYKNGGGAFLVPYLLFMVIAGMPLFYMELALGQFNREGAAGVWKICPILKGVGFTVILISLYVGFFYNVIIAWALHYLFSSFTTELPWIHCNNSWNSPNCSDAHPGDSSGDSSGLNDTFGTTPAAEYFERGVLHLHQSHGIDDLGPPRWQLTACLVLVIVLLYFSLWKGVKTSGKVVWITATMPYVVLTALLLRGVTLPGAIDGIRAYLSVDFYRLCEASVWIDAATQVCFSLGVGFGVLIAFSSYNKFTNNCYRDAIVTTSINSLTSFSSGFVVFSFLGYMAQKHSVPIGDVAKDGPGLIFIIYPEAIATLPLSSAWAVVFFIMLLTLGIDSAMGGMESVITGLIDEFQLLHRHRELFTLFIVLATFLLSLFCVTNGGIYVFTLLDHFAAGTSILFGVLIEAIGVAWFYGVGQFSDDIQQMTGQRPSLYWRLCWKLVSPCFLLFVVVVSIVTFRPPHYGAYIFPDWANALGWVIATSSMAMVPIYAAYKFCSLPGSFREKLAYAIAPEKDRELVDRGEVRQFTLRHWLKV
Sequence of human Norepinephrine Transporter (NET), SLC6A2 (gene 6530) (P23975 whole entry, looked up): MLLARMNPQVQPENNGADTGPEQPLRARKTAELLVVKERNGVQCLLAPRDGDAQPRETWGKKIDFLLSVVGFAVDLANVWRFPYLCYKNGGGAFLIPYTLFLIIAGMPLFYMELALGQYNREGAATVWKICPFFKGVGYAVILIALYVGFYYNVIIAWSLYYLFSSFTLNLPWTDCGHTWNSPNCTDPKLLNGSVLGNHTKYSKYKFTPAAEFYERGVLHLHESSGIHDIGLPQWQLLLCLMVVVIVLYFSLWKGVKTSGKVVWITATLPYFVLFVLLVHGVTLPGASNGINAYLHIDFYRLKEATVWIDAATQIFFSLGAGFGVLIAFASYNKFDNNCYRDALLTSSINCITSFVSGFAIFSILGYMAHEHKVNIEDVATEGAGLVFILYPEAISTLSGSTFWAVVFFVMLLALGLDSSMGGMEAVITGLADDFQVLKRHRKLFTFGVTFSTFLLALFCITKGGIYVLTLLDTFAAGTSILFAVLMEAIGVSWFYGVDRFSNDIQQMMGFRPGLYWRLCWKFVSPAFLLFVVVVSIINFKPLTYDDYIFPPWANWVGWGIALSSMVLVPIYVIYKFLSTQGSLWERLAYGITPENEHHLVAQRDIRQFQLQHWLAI

For `O=C(Nc1ccc2[nH]ccc2c1)c1cc2cc(F)ccc2n1Cc1cccc(F)c1`, the result in assay [1], in assay [2], in assay [3], in [4] and in [5] was inactive.

As to `OCc1ccco1`, the compound was called inactive in assay [1], in assay [2], in [4] and in assay [5].

As a reminder, the AC50 is the midpoint of the concentration-response curve, whichever way the signal moves. `CC1(C)CCC(Cc2ccc(Cl)cc2)C1(O)Cn1cncn1` (configuration not stated): the outcome in assay [1] and in [4] was inactive. The values for the AC50 in assay [5] and in assay [6] were 24.3 µM (active) and 31.6 µM (active), respectively.

Turning to `CC(C)(c1ccccc1)c1ccc(O)c(C(C)(C)c2ccccc2)c1`, the result in assay [1], in [7], in assay [8], in assay [2] and in [4] was inactive.

As to `Cc1ccccc1C(=O)Nc1cccc(OC(C)C)c1`, in assay [1], the AC50 is 7.03 µM (active). Further, the result in assay [9], in assay [10], in [2] and in assay [4] was inactive.

Consider `C[C@]12CCC(=O)C[C@@H]1CC[C@@H]1[C@@H]2CC[C@]2(C)[C@@H](O)CC[C@@H]12`, for which the result in [1] and in [2] was inactive. Also, the AC50 was 5.71 µM (active) in assay [11]; 6.06 µM (active) and 8.11 µM (active) and 7.61 µM (active) in [2].

As to `CC(C#N)CCC#N` (configuration not stated), the outcome in assay [1], in [2] and in [4] was inactive.

For `Oc1cccc2cccnc12`, the compound was classed as inactive in assay [1], in assay [2] and in assay [5].

On to `C[C@@H]1C[C@@H]([C@H](O)CC2CC(=O)NC(=O)C2)C(=O)[C@@H](C)C1`, for which the outcome in [1] and in [2] was inactive.

As for `CC12CC1(C)C(=O)N(c1cc(Cl)cc(Cl)c1)C2=O` (configuration not stated), the compound was called inactive in assay [1], in [12], in [10], in assay [2] and in assay [13].

In the case of `CC(=O)[O][Hg][c]1ccccc1`, the AC50 in [1] is 5.37 µM (active); in [14], 11.8 µM (active); in [7], 12.4 µM (active); in assay [8] it was 212 nM (active); in [3], 4.11 µM (active); in assay [4], 12 µM (active). Besides, the AC50 in assay [6] is 0.2 µM (active). Also, the outcome in assay [10] and in assay [2] was inactive.

For `CCOP(=S)(OCC)SCSP(=S)(OCC)OCC`, the compound was called inactive in [1], in assay [8], in assay [3] and in assay [13]. Besides, the results for the AC50 in [7], in assay [2] and in assay [4] were 25 µM (active), 17.5 µM (active) and 10.9 µM (active), respectively.

Consider `CC(C)(c1ccc(OCC2CO2)cc1)c1ccc(OCC2CO2)cc1` (configuration not stated), for which the compound was classed as inactive in assay [15], in [9], in assay [10], in [2], in assay [3] and in assay [4]. The compound was classed as inactive in [13].

For the compound `COc1cc(OC)nc(NC(=O)NS(=O)(=O)c2ncccc2C(=O)N(C)C)n1`, the compound was classed as inactive in assay [1], in assay [2] and in assay [4].

For `CCC[CH2][Sn]([CH2]CCC)([CH2]CCC)[O]C(=O)c1ccccc1`, the AC50 in assay [1] is 14.6 µM (active). Also, in [9], the AC50 is 1.83 µM (active) and the result was inactive.

Regarding `O=C1C2(Cl)C3(Cl)C4(Cl)C(Cl)(Cl)C5(Cl)C3(Cl)C1(Cl)C5(Cl)C24Cl` (configuration not stated), the AC50 was 841 nM (active) and 992 nM (active) and 186 nM (active) in assay [15]; 1.57 µM (active) and 1.82 µM (active) and 869 nM (active) in assay [8]; 10.7 µM (active) in assay [5]; 10.8 µM (active) in assay [6]. Besides, the outcome in [1], in assay [12], in assay [9] and in [10] was inactive.

(Values after PubChem BioAssay (EPA / NIEHS).)
